# Source: PubChem BioAssay (Tox21)
# Inconclusive results are not listed. Where a call stands in place of a potency, no number is given. Calls of active or inactive are those of the source. Calls follow the shape of the dose curve; as a rule, active = well fitted activation curve with a large enough effect in the repeat runs; inconclusive = weak or mixed curves; inactive = no such curve, though single readings can be large or run the other way.
# Experiment: qHTS assay for small molecules that induce genotoxicity in human embryonic kidney cells expressing luciferase-tagged ATAD5 (AID 651632); also: nearly all actives have a fitted effect of over 15% in size
# Conditions: HEK293T ATAD5-luciferase induction, 16 h; series mostly up to 83.3 µM
# Text: U.S. Tox21 Program National Center for Advancing Translational Sciences [NCATS] NIH Chemical Genomics Center [NCGC] U.S. Environmental Protection Agency [EPA] National Institutes of Environmental Health Sciences [NIEHS] National Toxicology Program [NTP] U.S. Food and Drug Administration [FDA] Tox21 Assay Overview: As cancer cells divide rapidly and during every cell division they need to duplicate their genome by DNA replication. The failure to do so results in the cancer cell death. Based on this concept, many chemotherapeutic agents were developed but have limitations such as low efficacy and severe side effects etc. A new cell based assay was developed to find the compounds that effectively block DNA replication either by directly damaging DNA or by inhibiting other cellular mechanisms. Enhanced Level of Genome Instability Gene 1 (ELG1; human ATAD5) protein levels increase in response to various types of DNA damage. Using a luciferase reporter-gene tagged with ATAD5, a cell-based assay [developed by Kyungjae Myung, NHGRI, NIH] was used to measure the induction of ATAD5 in human embryonic kidney cells (HEK293T). So, increase in luciferase activity can be used to identify the compounds that cause genetic stress.
# Tox21 Assay Protocol Summary: For genotoxicity screening, 2,000 cells in 5 uL/well were dispensed into white, solid-bottom 1536-well plates using a Multidrop Combi (Thermo Scientific) dispenser. Following transfer of 23 nL compound or DMSO vehicle by a pin tool, the plates were incubated 16 hr at 37C and 5% CO2. 5 ul Amplite (AAT Bioquest, Inc.) was then added to each plate and following 30 min incubation at room temperature, luciferase activity was quantified on a ViewLux CCD-based plate reader.
# Potency is read from the fitted curve at half-maximal effect.
row,SMILES,Potency
1,Cc1cc(O)c(Cl)c(C)c1Cl,inactive
2,Clc1ccc2nsnc2c1NC1=NCCN1,inactive
3,CC(C)OC(=O)c1cc2c(OCC(O)CNC(C)(C)C)cccc2[nH]1 (stereo not given),inactive
4,Nc1ccc2c3c(cccc13)-c1ccccc1-2,inactive
5,CC(=O)S[C@@H]1CC2=CC(=O)CC[C@]2(C)[C@H]2CC[C@@]3(C)[C@@H](CC[C@@]34CCC(=O)O4)[C@H]12,inactive
6,CCCCCCCCCCn1cc[n+](CCCCCCCCCC)c1C,inactive
7,CC(=O)N1CCN(c2ccc(OC[C@H]3CO[C@](Cn4ccnc4)(c4ccc(Cl)cc4Cl)O3)cc2)CC1,inactive
8,CCCCCCCCCCCCCCCC(=O)OC[C@H](O)[C@H]1OC(=O)C(O)=C1O,inactive
9,CCCCCCCCNC(C)C(O)c1ccc(SC(C)C)cc1 (stereo not given),inactive
10,Cc1cc(O)c2ccccc2c1O,inactive
11,CCN(CCC#N)c1ccc(N=Nc2c(Cl)cc([N+](=O)[O-])cc2Cl)cc1,inactive
12,CCc1oc2ccccc2c1C(=O)c1cc(Br)c(O)c(Br)c1,inactive
13,O=C(O)c1c(Cl)cccc1Cl,inactive
14,CN(C)[C@@H]1C(=O)C(C(N)=O)=C(O)[C@@]2(O)C(=O)C3=C(O)c4c(O)ccc(Cl)c4[C@@H](O)[C@H]3C[C@@H]12,inactive
15,Oc1c(Cl)cc(Cl)c2cccnc12,13300 nM (active)
16,CSc1cnc(C)cn1,inactive
17,Cc1cccc(CN2CCN(C(c3ccccc3)c3ccc(Cl)cc3)CC2)c1 (stereo not given),inactive
18,CSc1ccc2c(c1)C(N1CCN(C)CC1)Cc1ccccc1S2 (stereo not given),inactive
19,O=C(O)c1ccc(Cl)c(Cl)c1,inactive
20,C[C@@H]1C[C@H]2[C@@H]3CCC4=CC(=O)C=C[C@]4(C)[C@@]3(Cl)[C@@H](O)C[C@]2(C)[C@@]1(OC(=O)c1ccco1)C(=O)CCl,inactive

row,SMILES,Potency
1,Cc1cc(N)c(S(=O)(=O)O)cc1Cl,inactive
2,CO[Si](CCCNc1ccccc1)(OC)OC,inactive
3,CC(C)CCCCCCCCCCCCCCC(=O)O,inactive
4,CC1=NC(C)OC1C (stereo not given),inactive
5,Oc1cccc(-c2c3nc(c(-c4cccc(O)c4)c4ccc([nH]4)c(-c4cccc(O)c4)c4nc(c(-c5cccc(O)c5)c5ccc2[nH]5)CC4)C=C3)c1,inactive
6,CCOC(=O)O[C@H](C)OC(=O)c1ccc2c(c1)cc(C(=O)NC1CCN(C(C)C)CC1)n2Cc1cc(-c2ccc(Cl)s2)on1,inactive
7,NNc1nc(-c2ccccc2)cs1,inactive
8,CC(C)(C)C(=O)OCOC(=O)[C@@H]1N2C(=O)[C@@H](NC(=O)[C@H](N)c3ccccc3)[C@H]2SC1(C)C,inactive
9,C/C=C(\C)C(=O)OCc1ccccc1,inactive
10,CC[C@H]1O[C@]2(CC[C@@H]1C)C[C@@H]1C[C@@H](C/C=C(\C)C[C@@H](C)/C=C/C=C3\CO[C@@H]4[C@H](O)C(C)=C[C@@H](C(=O)O1)[C@]34O)O2,inactive
11,CC/C(=C(\c1ccc(O)cc1)c1ccc(OCCN(C)C)cc1)c1ccccc1,inactive
12,Cc1[nH]nc2c1N=C(c1ccccc1Cl)c1cc([N+](=O)[O-])ccc1N2,1930 nM (active)
13,C[n+]1ccn(Cc2ccccc2)c1,inactive
14,NC(=O)N1C(=O)C(C(=O)c2cc(Cl)cs2)c2cc(F)c(Cl)cc21 (stereo not given),inactive
15,O=C(O)c1cc(O)c2c(c1)C(=O)c1cccc(O)c1C2=O,inactive
16,O=c1c(-c2ccccc2)c1-c1ccccc1,inactive
17,CCC1=C[C@@H]2CN(C1)Cc1c([nH]c3ccccc13)[C@@](C(=O)OC)(c1cc3c(cc1OC)N(C)[C@H]1[C@@](O)(C(=O)OC)[C@H](OC(C)=O)[C@]4(CC)C=CCN5CC[C@]31[C@@H]54)C2,2370 nM (active)
18,Oc1ccc(C2(c3ccc(O)cc3)CC3CC2C2CCCC32)cc1 (stereo not given),inactive
19,CCCC(c1cc(C(C)(C)C)c(O)cc1C)c1cc(C(C)(C)C)c(O)cc1C,inactive
20,CCCCCCCCn1sc(Cl)c(Cl)c1=O,inactive
